Reference: PubChem BioAssay (NCATS)
Records with an inconclusive call do not appear. Activity calls are given as the source filed them. Unless noted, calls follow the shape of the dose curve; as a rule, active = well fitted curve in the direction sought with a large enough effect; inconclusive = small, poorly fitted or top-dose-only effect, or another doubt; inactive = no such curve, though single readings can be large; an effect the other way counts as inactive or inconclusive.

Legend:
[1] = Cell Viability - NIH 3T3 (AID 541); details: NIH 3T3 cell viability, qHTS; activity change, negative = cytotoxicity: at 92.2 µM (top of the series);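 also: cells exposed to compound for 40 hours; nearly all actives have a fitted effect of over 25% in size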
Outline: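 AC50 values reflect concentration-dependent loss of intracellular ATP in NIH 3T3 cells after 40 hr treatment in complete culture medium, quantified by luciferase-based luminescence.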

[2] = Cell Viability - SH-SY5Y (AID 544); details: SH-SY5Y neuroblastoma cell viability; viability change, negative = cytotoxic: at 92.2 µM (top of the series);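 also: cells exposed to compound for 40 hours; nearly all actives have a fitted effect of over 55% in size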
Outline: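 Cytotoxicity is scored as a concentration-dependent fall in intracellular ATP in human SH-SY5Y cells treated 40 hr in complete culture medium. Potency is expressed as AC50 from a Hill equation fit.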

[3] = MultiTox-Fluor Cytotoxicity Assay - LYMP1-001 - Dead Cells (AID 946);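 also: cells exposed to compound for 16 h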
Outline: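 LYMP1-001 lymphoblastoid cells (2500/well) treated 16 h at 37 C. Dead-cell protease cleavage of bis-AAF-R110 read at Ex/Em 485/520. Normalized to DMSO and 15 uM tetraoctylammonium bromide; AC50 from Hill fits.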

[4] = Cell Viability - LYMP1-003 - Assay at 40 hr (AID 964); also: nearly all actives have a fitted effect of over 60% in size
Outline: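 This qHTS cytotoxicity screen treats human lymphoblastoid cells (LYMP1-003) with compounds for 40 hr and quantifies cellular ATP via luciferase luminescence.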

[5] = Cell Viability - LYMP2-019 (AID 973); also: nearly all actives have a fitted effect of over 55% in size
Outline: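 Cells plated at 2500/well and allowed 5 hr at 37 C before compound addition. After 24 hr incubation, CellTiter-Glo reagent was added, plates sat 30 min at room temperature, and luminescence was recorded.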

[6] = Cell Viability - LYMP2-023 (AID 975);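 also: cellular ATP measured by luciferase luminescence as viability proxy; nearly all actives have a fitted effect of over 55% in size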
Outline: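 Concentration-dependent drop in intracellular ATP measures acute cytotoxicity in a human lymphoblastoid line treated for 24 hours in complete culture medium. AC50 values are taken from Hill-equation fits of qHTS data.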

[7] = Cell Viability - LYMP2-006 (AID 978); also: nearly all actives have a fitted effect of over 60% in size
Outline: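 Human lymphoblastoid cells, 2500 per well, were preincubated 5 hr at 37 C, then exposed to compounds for 24 hr at 37 C in complete medium. Viability was read as intracellular ATP by CellTiter-Glo luminescence; AC50 from Hill-equation fits of qHTS concentration-response data.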

[8] = Cell Viability - LYMP2-007 (AID 979);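 also: cells exposed to compound for 24 h before reading; nearly all actives have a fitted effect of over 60% in size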
Outline: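 Acute toxicity is scored as a concentration-dependent fall in intracellular ATP in human lymphoblastoid cells treated 24 hr at 37 C, measured by luciferase luminescence; Hill-equation modelling yields AC50.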

[9] = Cell Viability - LYMP2-014 (AID 983); also: nearly all actives have a fitted effect of over 50% in size
Outline: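 Decrease in intracellular ATP after 24 hr treatment at 37 C, measured by luciferase luminescence, indicated cytotoxicity. Concentration-response data were fitted with the standard Hill equation to give AC50.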

[10] = Cell Viability - LYMP2-018 (AID 985);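 also: compound exposure lasted 24 hr at 37 °C; nearly all actives have a fitted effect of over 50% in size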
Outline: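 Acute cytotoxicity is scored as a concentration-dependent drop in intracellular ATP after 24 hr exposure of the lymphoblastoid line in complete culture medium, measured by luciferase luminescence. Potency is expressed as AC50 from Hill modelling.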

[11] = Cell Viability - LYMP2-022 (AID 987); also: nearly all actives have a fitted effect of over 55% in size
Outline: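 Acute toxicity in a human lymphoblastoid line is scored as decreased intracellular ATP after 24 hr compound treatment at 37 C. ATP is measured by CellTiter-Glo luminescence; curves are fitted with the Hill equation to give AC50.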

[12] = biological target: Retinoic acid receptor RXR-alpha (Homo sapiens) (UniProt P19793); assay: qHTS assay for small molecule agonists of retinoid X receptor alpha signaling (AID 588544; calls by dose curve)
Sequence of Retinoic acid receptor RXR-alpha (Homo sapiens) (P19793 whole entry, looked up): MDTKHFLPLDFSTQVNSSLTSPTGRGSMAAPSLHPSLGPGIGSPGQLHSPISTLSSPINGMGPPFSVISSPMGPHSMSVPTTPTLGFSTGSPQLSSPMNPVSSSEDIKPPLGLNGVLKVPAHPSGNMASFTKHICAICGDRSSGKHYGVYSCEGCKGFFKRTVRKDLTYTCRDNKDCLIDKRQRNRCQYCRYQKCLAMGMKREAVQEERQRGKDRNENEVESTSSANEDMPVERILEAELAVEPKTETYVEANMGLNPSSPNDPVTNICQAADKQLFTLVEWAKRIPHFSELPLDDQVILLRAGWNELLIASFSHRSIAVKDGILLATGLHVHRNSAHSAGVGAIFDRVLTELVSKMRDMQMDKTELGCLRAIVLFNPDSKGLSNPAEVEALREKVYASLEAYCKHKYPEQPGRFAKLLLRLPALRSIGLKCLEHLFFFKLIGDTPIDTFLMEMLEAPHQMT

[13] = biological target: Voltage-gated inwardly rectifying potassium channel KCNH2 (Homo sapiens) (UniProt Q12809); assay: qHTS Assay for Small Molecule Inhibitors of the Human hERG Channel Activity (AID 588834);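 also: lower thallium flux fluorescence means stronger hERG block; nearly all actives have a fitted effect of over 50% in size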; also: potency is read from the fitted curve at half-maximal effect
Sequence of Voltage-gated inwardly rectifying potassium channel KCNH2 (Homo sapiens) (Q12809 whole entry, looked up): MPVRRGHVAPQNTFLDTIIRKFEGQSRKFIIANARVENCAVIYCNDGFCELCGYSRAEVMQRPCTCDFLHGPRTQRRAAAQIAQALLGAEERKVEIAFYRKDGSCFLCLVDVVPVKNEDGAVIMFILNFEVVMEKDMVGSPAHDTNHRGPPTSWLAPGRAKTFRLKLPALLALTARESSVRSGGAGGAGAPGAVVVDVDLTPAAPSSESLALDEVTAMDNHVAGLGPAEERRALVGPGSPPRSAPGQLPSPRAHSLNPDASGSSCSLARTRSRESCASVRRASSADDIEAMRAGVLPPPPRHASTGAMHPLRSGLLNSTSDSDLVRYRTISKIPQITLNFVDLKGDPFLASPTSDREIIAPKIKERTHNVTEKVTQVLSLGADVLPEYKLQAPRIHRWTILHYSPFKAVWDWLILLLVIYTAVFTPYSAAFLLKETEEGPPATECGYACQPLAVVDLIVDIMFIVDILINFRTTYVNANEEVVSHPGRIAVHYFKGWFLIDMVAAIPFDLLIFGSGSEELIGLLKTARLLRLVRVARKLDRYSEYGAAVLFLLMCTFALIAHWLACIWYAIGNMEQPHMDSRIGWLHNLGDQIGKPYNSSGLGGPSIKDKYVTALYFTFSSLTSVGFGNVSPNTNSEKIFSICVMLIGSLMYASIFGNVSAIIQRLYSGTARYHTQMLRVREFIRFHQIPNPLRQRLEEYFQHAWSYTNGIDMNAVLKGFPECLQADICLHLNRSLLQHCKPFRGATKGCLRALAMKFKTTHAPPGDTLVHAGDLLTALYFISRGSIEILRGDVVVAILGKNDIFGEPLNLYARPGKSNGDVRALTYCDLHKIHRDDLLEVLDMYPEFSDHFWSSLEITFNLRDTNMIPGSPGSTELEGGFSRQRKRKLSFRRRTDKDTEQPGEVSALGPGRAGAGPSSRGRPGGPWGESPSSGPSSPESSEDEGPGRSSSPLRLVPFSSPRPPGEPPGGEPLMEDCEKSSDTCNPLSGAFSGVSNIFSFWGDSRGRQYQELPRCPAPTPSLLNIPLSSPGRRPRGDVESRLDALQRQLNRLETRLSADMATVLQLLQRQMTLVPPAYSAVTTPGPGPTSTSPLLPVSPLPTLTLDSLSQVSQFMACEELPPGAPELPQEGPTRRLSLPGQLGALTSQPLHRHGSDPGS
Outline: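 U2OS cells transduced with hERG via BacMam (MOI ~100), plated 2000/well, loaded with FluxOR thallium dye, compound ~10 min, then stimulation buffer; fluorescence decrease read kinetically; AC50 from Hill fits.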

[14] = Cell Viability - LYMP2-001 (AID 921); also: nearly all actives have a fitted effect of over 70% in size
Outline: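 Human lymphoblastoid cells (Coriell), 2500 per well, were preincubated 5 hr at 37 C, then exposed to compounds in complete medium for 24 hr at 37 C. Cellular ATP was read by CellTiter-Glo luminescence; AC50 from Hill fits of concentration-response data.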

[15] = Cell Viability - LYMP2-011 (AID 969); also: nearly all actives have a fitted effect of over 60% in size
Outline: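 Acute toxicity is scored as a concentration-dependent drop in intracellular ATP of a human lymphoblastoid line after 24 hr treatment. Values are AC50s modeled with the Hill equation.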

[16] = Cell Viability - LYMP2-015 (AID 971); also: nearly all actives have a fitted effect of over 55% in size
Outline: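 Acute toxicity was scored as a concentration-dependent drop in intracellular ATP in lymphoblastoid cells after 24 hr compound exposure in complete medium. Detection used CellTiter-Glo luciferase luminescence.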

[17] = Cell Viability - LYMP2-002 (AID 977)
Outline: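 Luminescent ATP readout (CellTiter-Glo, 30 min room temperature) after 24 h compound exposure at 37 C of a human lymphoblastoid line, 2500 cells/well. AC50 values derived by standard Hill fitting of qHTS concentration-response data.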

[18] = Cell Viability - LYMP2-010 (AID 981); also: nearly all actives have a fitted effect of over 55% in size
Outline: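 Acute toxicity is scored as a concentration-dependent loss of cellular ATP in human lymphoblastoid cells after 24 hr compound exposure in complete medium. Tetraoctylammonium bromide is the positive control.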

[19] = Cell Viability - LYMP2-020 (AID 986); also: nearly all actives have a fitted effect of over 55% in size
Outline: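 Acute cytotoxicity in a human lymphoblastoid line is scored as a concentration-dependent fall in cellular ATP after 24 hr at 37 C in complete medium. The positive control is tetraoctylammonium bromide, and potency is given as Hill-fit AC50.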

[20] = Cell Viability - LYMP2-026 (AID 989); also: nearly all actives have a fitted effect of over 50% in size
Outline: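 Concentration-dependent loss of intracellular ATP in human lymphoblastoid cells after 24 hr at 37 C, quantified by luciferase luminescence. AC50 derived from standard Hill equation.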

Measured: Potency

O=C(O)CCl
not listed: [14] | [15] | [16] | [17] | [18] | [19] | [20]
inactive: all other assays above

Brc1cccc(-c2ccccc2)c1
active: [13] 35.5 µM
not listed: [8] | [11]
inactive: all other assays above

CCNCC
not listed: [4] | [5] | [10] | [12]
inactive: all other assays above

O=[N+]([O-])c1cccc2c([N+](=O)[O-])cccc12
not listed: [12] | [13]
inactive: all other assays above

c1ccc(C2CO2)cc1 (stereo not given)
not listed: [15] | [18] | [19]
inactive: all other assays above

C=C(Cl)CCl
inactive: all assays above

ClCCCCl
not listed: [6] | [7] | [14] | [15] | [19]
inactive: all other assays above

CC12CC1(C)C(=O)N(c1cc(Cl)cc(Cl)c1)C2=O (stereo not given)
not listed: [4] | [5] | [11] | [18]
inactive: all other assays above

CC(C)CC(C)N (stereo not given)
not listed: [6] | [10] | [20]
inactive: all other assays above
